Our source for the survival values is PubChem BioAssay AID463173 (ICCB-Longwood Screening Facility, Harvard Medical School, 2010).

Molecules are shown by their SMILES. In all, about 52,000 compounds went through this assay and about 4,300 (8.3%) were called active. Cut-off read from the data, not from the text of the source: active = survival mostly below about 52% (no sharp cut-off); inactive = mostly above about 56%. The entries come from a sample that favours actives as a whole.

This experiment deals with DeltatarO mutant. In words: S. aureus survival, RN4220 and DeltatarO strains – OD600, teichoic acid synthesis inhibitors, primary screen (AID 463173). The conditions noted are these: S. aureus RN4220 wild type/DeltatarO growth, OD600, 18 h, stronger effect = lower value, screened at 18.75 µg/mL (by protocol).
As to `Cc1nc(SCc2cccc(Cl)c2)nc2c1CCCC2`, the survival is -2% (active).
Under `Cc1ccccc1CNC(=O)c1ccc2nc(SCc3ccc(F)cc3)n(C)c2c1` stands 60% (inactive).
As for `Cc1c(Cl)cccc1NC(=O)CN(CCc1ccccc1)S(=O)(=O)c1ccccc1`, the survival was 49% (inactive).
In the case of `O=C(Cn1c(=O)n(-c2ccccc2)c(=O)c2c3c(sc21)CCCC3)Nc1ccc(F)cc1`, the survival was 98% (inactive).
`CCC(=O)c1cc2c(cc1NC(=O)c1ccccc1F)OCCO2`: the survival is 68% (inactive).
For `Cc1ccc2nc(Nc3cccc(Cl)c3C)c(-n3nc(C)cc3C)nc2c1`, the survival is 123% (inactive).
`N#Cc1ccc(NC2=NS(=O)(=O)c3ccccc32)cc1`: the survival is 68% (inactive).
`CC(C)CC(=O)Nc1nc2c(s1)CC(C(C)(C)C)CC2` (stereo not given): the survival is 102% (inactive).
Regarding `COc1ccc2c(c1)c1c(c(=O)n(-c3ccccc3C)c(=O)n1CC(=O)NCc1ccc(C)cc1)n2C`, the survival was 75% (inactive).
In the case of `COc1ccc(OCC(=O)OC2CCN(C)CC2)cc1`, the survival is 112% (inactive).
Turning to `O=C(CSc1nnc(-c2ccc(Cl)cc2)o1)N1CCc2ccccc21`, the survival was 96% (inactive).
With `CCCCN(CC)Cc1ccc(CNS(=O)(=O)c2cc3c(cc2Cl)NC(=O)CO3)o1`, the survival is 0% (active).
Under `Cc1ccc2oc(-c3cccc(NC(=O)Cc4ccc(Cl)cc4)c3)nc2c1` stands 72% (inactive).
Turning to `CCOC(=O)c1c(NC(=O)CCCOc2ccccc2C)sc2c1CCC(C)C2` (stereo not given), the survival is 16% (active).
With `COC(=O)c1ccccc1NC(=O)Nc1cccc(OCc2cc(=O)n3cccc(C)c3n2)c1`, the survival was 134% (inactive).
For the molecule `CCOc1ccc(NC(=O)CCS(=O)(=O)c2ccc(Br)s2)cc1`, the survival is 82% (inactive).
Consider `CCc1nnc(NC(=O)c2cc(=O)c3cc(C)c(C)cc3o2)s1`, for which the survival is 36% (active).
With `CC1CCc2[nH]nc(C(=O)O)c2C1` (stereo not given), the survival was 93% (inactive).
Consider `CCOC(=O)c1ccccc1NC(=O)Cn1c(=O)n(-c2ccc(CC)cc2)c(=O)c2c(C)c(C(=O)N(C)C)sc21`, for which the survival is 0% (active).
With `CCC(=O)n1nc(-c2cccnc2)nc1NCc1ccc(F)cc1`, the survival is 88% (inactive).
With `Cc1ccc(-n2c(=O)c3c4c(sc3n(Cc3cc(=O)n5cc(Cl)ccc5n3)c2=O)CCC4)cc1C`, the survival is 169% (inactive).
As for `Cc1cccc(-c2nnc(N(C(=O)C3CCC3)C(C)C)s2)c1`, the survival was 113% (inactive).
As to `Cn1cc(-c2cc3n(n2)CCC(=O)N3CCCC(=O)Nc2ccccc2Cl)c2ccccc21`, the survival was -5% (active).
On to `Clc1cccc(CSc2nnc(C3CCNCC3)o2)c1`, for which the survival was 104% (inactive).
With `CCC(Sc1nc2nccnc2c(=O)n1Cc1ccc(OC)cc1)C(=O)NC1CCCCC1` (stereo not given), the survival was 104% (inactive).
Take `O=C(NC1CCN(Cc2nnnn2Cc2ccc3c(c2)OCO3)CC1)c1ccccc1F`: the survival is 91% (inactive).
Consider `COCCNc1nc2c(c(=O)n(C)c(=O)n2C)n1Cc1c(F)cccc1Cl`, for which the survival was 57% (inactive).
`COc1ccccc1CNC(=O)CCc1c(C)nc2c(c(C)nn2-c2ccc(C)c(C)c2)c1C`: the survival was 69% (inactive).
For `CCN(CC)C(=O)C1CCN(C(=O)c2cnn(-c3ccccc3)c2-n2cccc2)CC1`, the survival was 83% (inactive).
Regarding `Cc1ccc(Nc2sc(C(=O)c3ccc(F)cc3)c(N)c2S(=O)(=O)c2ccc(C)cc2)cc1`, the survival was 116% (inactive).
For `CCOc1cccc(C2c3[nH]c4ccccc4c3CCN2C(=O)CCC2CCCC2)c1` (stereo not given), the survival was 78% (inactive).
Consider `Cc1cccc(N2C(=O)CS/C2=N/NC(=O)c2cccc(Cl)c2)c1`, for which the survival is 97% (inactive).
Take `CC(=O)c1ccc(NC(=O)CSc2ccc3nc(-c4ccccc4)cn3n2)cc1`: the survival is 89% (inactive).
For the molecule `CCOc1ccc(NC(=O)CSc2nc3ccccc3nc2N2CCOCC2)cc1`, the survival is 87% (inactive).
For `CCOC(=O)CSc1nc2sc3c(c2c(=O)n1-c1ccccc1)CCC(C(C)(C)C)C3` (stereo not given) the value was 58% (inactive); for `Cc1cc(NC(=O)C2CCCN(S(=O)(=O)c3cn(C)cn3)C2)ccc1Br` (stereo not given), 102% (inactive).
As for `CCCCOC(=O)c1ccc(NC(=O)Cc2coc3c(C)c(C)ccc23)cc1`, the survival is 79% (inactive).
In the case of `Cc1ccccc1NC(=O)Cn1cc(S(=O)(=O)N2CCCC2)c(S(=O)(=O)N2CCCC2)c1`, the survival is 90% (inactive).
For `Cc1ccc(C)c(NC(=O)Cn2c(=O)n(Cc3ccccc3)c(=O)c3oc4ccccc4c32)c1`, the survival was 62% (inactive).
For the molecule `CCc1ccc(Nc2nc(N)nc(CSc3nc4ccccc4s3)n2)cc1`, the survival was 21% (active).
`CCOC(=O)CSc1nc2cc3c(cc2c(=O)n1CCCC(=O)NCc1ccc2c(c1)OCO2)OCO3`: the survival is 83% (inactive).
Regarding `CCOc1ccc(-c2nonc2NC(=O)c2ccccc2C)cc1`, the survival is 107% (inactive).
On to `Cc1ccc(C)c(CN2C(=O)c3ccccc3Sc3ccc(C(=O)NCc4ccco4)cc32)c1`, for which the survival was 17% (active).
Under `COc1ccccc1N(CC(=O)NC1CCCCC1)C(=O)c1csnn1` stands 96% (inactive); under `COc1cccc(C(=O)n2nc(-c3cccnc3)nc2NCc2ccc(F)cc2)c1`, 71% (inactive).
Regarding `CCOc1ccc(NC(=O)c2cc(S(=O)(=O)N3CCCCCC3)cn2C)cc1`, the survival was 120% (inactive).
For the molecule `O=C(Nc1ccc(C(=O)N2CCN(c3ccc(Cl)cc3)CC2)cc1)c1nsc2ccccc12`, the survival is 72% (inactive).
For `CCCSc1ncc(Cl)c(C(=O)Nc2nc3ccc(C)cc3s2)n1` the value was 49% (active); for `CCc1cccc(NC(=O)Cn2c(=O)n3nc(-c4cccc(F)c4)nc3c3ccccc32)c1`, 52% (active); for `CCOC(=O)c1cnc2ccc(C(=O)OC)cc2c1Nc1ccccc1CC`, -3% (active).
For `Cc1ccc(-c2cn3c(n2)sc2cc(C(=O)N4CCCCC4)ccc23)cc1`, the survival was 79% (inactive).
With `COC1CCCC(C(=O)Nn2c(C3CC3)nc3ccccc3c2=O)C1` (stereo not given), the survival was 69% (inactive).
As for `Cc1ccccc1-c1noc(-c2nnn(-c3ccccc3C)c2N)n1`, the survival is 94% (inactive).
For the molecule `CC(=O)c1cc2c(cc1N/C(=N/S(=O)(=O)c1ccccc1)c1ccc(Cl)cc1)OCO2`, the survival was 0% (active).
For the molecule `COc1ccc(S(=O)(=O)N(Cc2nc(-c3cccc(C)c3)no2)C2CCCCC2)cc1`, the survival is 57% (inactive).
